Rows were chosen to be rich in hits. Some 3.1% of all compounds tested hit in one or more screens of this group.
PNC inhibitor – inhibitors of perinucleolar compartment assembly; PC3M PTB-GFP, PNC prevalence imaging, 16 h; active compounds read low; activity change (PNC), negative = inhibition, % at 10 µM; 3.1% of 140,000 active; AID 2417;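 active = readout at or below -70, meaning at least 70% loss of cells showing the perinucleolar compartment, a nuclear body marking cancer cells; inconclusive = readout between -30 and a set limit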
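PC3M cells stably expressing PTB-GFP, 750–1000 cells/well, treated 16 h at 37 °C with compound (23 nl of library stock), in duplicate. After paraformaldehyde fixation and Hoechst stain, imaged at 20x; PNC prevalence scored by image analysis.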
ALOX12 inhib – inhibitors of human 12-lipoxygenase (ALOX12). purified 12-hLO, xylenol orange hydroperoxide absorbance. Potency, µM (titrated, usually from 57.1 µM), usual class: inhibitors. 0.12% of 150,000 active; note: nearly all actives have a fitted effect of over 55% in size
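Purified human 12hLO (150 nM), preincubated 15 min with compound, then 40 uM arachidonic acid for 30 min, room temperature, Hepes pH 7.0 with 0.01% Triton X-100. Hydroperoxide detected by ferrous iron/xylenol orange; 573/405 nm absorbance ratio gives reaction progress.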
15-hLO-2 inh – blocks human 15-lipoxygenase 2 activity | 0.56% of 110,000 active | purified 15hLO-2, xylenol orange hydroperoxide absorbance | Potency, µM (highest dose often 57.1 µM), hits mostly inhibitors | O15296; note: nearly all actives have a fitted effect of over 60% in size
Target sequence (O15296 whole entry, looked up): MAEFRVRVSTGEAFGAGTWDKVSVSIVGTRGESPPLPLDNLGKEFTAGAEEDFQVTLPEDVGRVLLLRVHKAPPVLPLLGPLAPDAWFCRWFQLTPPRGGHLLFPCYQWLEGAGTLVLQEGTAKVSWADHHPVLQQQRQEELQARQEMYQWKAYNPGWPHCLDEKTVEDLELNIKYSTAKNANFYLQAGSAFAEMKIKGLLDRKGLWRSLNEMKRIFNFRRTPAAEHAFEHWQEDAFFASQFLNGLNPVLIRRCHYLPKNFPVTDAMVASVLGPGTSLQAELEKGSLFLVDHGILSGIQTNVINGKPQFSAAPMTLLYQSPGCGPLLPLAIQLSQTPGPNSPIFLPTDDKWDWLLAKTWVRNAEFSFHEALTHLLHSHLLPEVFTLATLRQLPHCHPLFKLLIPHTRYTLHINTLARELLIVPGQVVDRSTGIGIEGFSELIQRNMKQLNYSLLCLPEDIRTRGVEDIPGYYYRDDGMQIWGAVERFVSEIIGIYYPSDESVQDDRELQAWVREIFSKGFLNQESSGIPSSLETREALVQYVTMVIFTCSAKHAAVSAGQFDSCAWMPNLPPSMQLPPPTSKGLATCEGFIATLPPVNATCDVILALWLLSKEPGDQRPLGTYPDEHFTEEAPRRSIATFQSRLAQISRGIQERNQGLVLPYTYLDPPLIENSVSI
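Enzyme 50 nM, AA 45 uM, 25 mM Hepes pH 7.5 + 0.01% Triton X-100; cpd preinc 15 min RT, rxn 90 min RT; stop/detect with 200 uM XO + 300 uM Fe(II) in 50 mM H2SO4, 30 min; A573/A405.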
Hits are given with their value; i = inactive; ? = inconclusive; nt = no result shown; [ ] = dose if it differs, or a comment. Unless noted, calls come from the whole dose curve; as a rule, active = well fitted curve in the direction sought with a large enough effect; inconclusive = small, poorly fitted or top-dose-only effect, or another doubt; inactive = no such curve, though single readings can be large; an effect the other way counts as inactive or inconclusive.

SMILES | PNC inhibitor | ALOX12 inhib | 15-hLO-2 inh
COc1cc2c(cc1OC)C1=C(C#N)CCC(=O)N1CC2 | -100 | i | nt
Cc1ccc2nc(/C(C#N)=C\c3ccc(N4CCOCC4)o3)[nH]c2c1 | i | i | nt
COCCCn1c(SCc2ccccc2)nc2cc(OC)c(OC)cc2c1=N | i | i | i
O=C1CCCC2CCCCN12 (centres undefined) | nt | i[0.00818 µM] | i[0.0915 µM]
NC1(C(=O)O)C[C@H](C(=O)O)[C@H](C(=O)O)C1 (some centres undefined) | nt | i | i
COC(=O)CCCC(=O)Nc1ccc(Br)cc1 | i | i | nt
CC1CCCCN1S(=O)(=O)c1ccc(S(=O)(=O)N2CCN(c3ccc(F)cc3)CC2)cc1 (centres undefined) | -114 | i | i
CC1=CC(C)(C)Nc2ccc(OS(=O)(=O)c3ccc(C)cc3)cc21 | i | i | i
Cc1ccc(S(=O)(=O)n2ccc(-c3ccc(OCc4c(F)cccc4Cl)cc3)n2)cc1 | -100 | i | nt
CC(C)C[C@@H](CC(=O)N[C@@H](CCCN)CC(=O)N[C@@H]1CCCC[C@H]1C(=O)N[C@H](CC(=O)N[C@@H](CCC(=O)O)CC(=O)O)Cc1ccccc1)NC(=O)[C@@H]1CNCC[C@H]1N | nt | i | nt
CCCN[C@@H](C)C(=O)Nc1ccccc1C | nt | i | i
CCN[C@@H]1CN(CCCOC)S(=O)(=O)c2sc(S(N)(=O)=O)cc21 | nt | i | i
COc1ccc(Cn2c(SCc3ccc(C)cc3)nc3cc(OC)c(OC)cc3c2=N)cc1Cl | i | i | i
CN1/C(=C\C(=S)NC(=O)c2cccc(Br)c2)C(C)(C)c2ccccc21 | i | 14µM | nt
O=C(O)[C@H]([C@H]1NCCS1)N1Cc2ccccc2C1 | nt | i[11.4 µM] | i[11.4 µM]
Cc1cc2ccccc2n1CCNC(=O)C(C)C | i | i | i
CCc1c(C)nc2ncnn2c1N1CCC(C(=O)N2CCN(c3ccccc3)CC2)CC1 | -88 | i | i
CCc1ccc(CN2CCN(C(=O)c3cccc(OC)c3OC)CC2)cc1 | -100 | i | nt
Cc1nnc(NC(=O)C2COc3ccccc3O2)s1 (centres undefined) | i | i | i
O=C1OC2(c3cc(Br)c(O)c(Br)c3Oc3c2cc(Br)c(O)c3Br)c2c(Cl)c(Cl)c(Cl)c(Cl)c21 | nt | i | ?
CCOC(=O)N1CCN(C(=O)c2cccc(NS(=O)(=O)c3ccc(F)c(F)c3)c2)CC1 | -89 | i | nt
COCCNC(C(=O)Nc1ccc([N+](=O)[O-])cc1Br)c1ccccc1 (centres undefined) | i | i | nt
O=C1CSC(c2ccco2)N1 (centres undefined) | i | i | i
O=C(Nc1cccnc1)c1cccc(F)c1 | i | i | nt
Cc1ccc(NC(=S)NCc2cccnc2)cc1 | i | i | i
SMILES | PNC inhibitor | ALOX12 inhib | 15-hLO-2 inh
O=C(O)CCCCNCc1ccccc1 | i | i | i
CCOC(=O)c1c(C)[nH]c(C)c1C(=O)CN1C(=O)NC2(CCC(C)CC2)C1=O (centres undefined) | ? | i | i
Cc1cnc(CNc2ccnc(-c3ccoc3)n2)cn1 | nt | nt | i
Cc1ccc(-c2c[n+](CC(=O)N3c4ccccc4Sc4ccccc43)c3n2CCC3)cc1 | ? | i | nt
CC1=C(C(=O)OCc2ccccc2)C(C2CC2)NC(=O)N1CCCCCC(=O)O (centres undefined) | nt | i | i
O=C(CSc1ccc(Cl)cc1)N1CCN(c2ccc(Cl)cc2[N+](=O)[O-])CC1 | i | i | i
O=C(c1ccc2snnc2c1)N1CCSCC1 | i | i | i
Cc1c(-c2cccs2)[n+](=O)c2c(n1[O-])CCCC2 | -100 | i | nt
COc1ccc(OC)c(S(=O)(=O)Nc2ccc(C(C)=O)cc2)c1 | i | i | i
COc1ccc(-n2c(=O)c(CCc3ccccc3)nc3cnc(N4CCN(C)CC4)nc32)cc1 | nt | nt | i
COC(=O)c1c(N)sc(C(=O)N2CCOCC2)c1C | ? | i | i
CCn1c(SCC(=O)Nc2nnc(C)s2)nc2c(c1=O)SC(C)C2 (centres undefined) | ? | i | i
COc1cc2c(C)c3c4c(cc(OC)c(OC)c4c2cc1OC)CCN3C | nt | i | i
C1CCN(CC[C@@H]2CCCCN2)CC1 | nt | i[11.4 µM] | i[11.4 µM]
CCOC(=O)N1CCN(C(=O)c2ccc(N3C(=O)CCC3=O)cc2)CC1 | -89 | i | i
CCn1c(SCC(=O)N2CCOCC2)nc2c(c1=O)SC(C)C2 (centres undefined) | -100 | i | nt
COC(=O)C1=C(C(=O)OC)[C@@H]2N(Cc3ccccc3)c3ccccc3[C@@]23C[C@@H](C(=O)OC)N(S(=O)(=O)c2c(C)noc2C)C3=N1 | nt | i[11.4 µM] | nt
N#Cc1ccc(NC(=O)COC(=O)C2Cc3ccccc3CN2C(=O)c2ccccc2)cc1 (centres undefined) | -98 | i | nt
COC(=O)[C@@]1(Cc2ccc(F)cc2)[C@@H]2[C@@H](CC(=O)[C@H]2CC(=O)C(=O)N(C)C)CN1C(=O)c1ccccc1 | i | i | i
O=C=Nc1ccc(Cl)c(Cl)c1 | nt | i | i
O=C(c1cnccn1)N1CCC[C@@]2(CCN(c3ccncc3)C2)C1 | nt | i | i
Cc1ccccc1OCc1nc(-c2ccc(NC(=O)c3ccco3)cc2)no1 | -100 | i | nt
O=C(CSc1ccc2c(c1)OCCO2)NC(=O)NC1CCCC1 | -117 | i | i
O=c1c([N+](=O)[O-])c(N2CCCCC2)c2ccccc2n1-c1ccccc1 | i | i | i
Cc1cc(C)nc(/N=C(/NC(=O)Nc2ccc(Cl)c(Cl)c2)Nc2cccc(Cl)c2)n1 | -113 | i | nt
SMILES | PNC inhibitor | ALOX12 inhib | 15-hLO-2 inh
Cc1cc2c(n1-c1ccc(Br)cc1)CC(C)(C)CC2=O | ? | i | i
COc1ccc(CCC(=O)Nc2cccc(Cl)c2)cc1 | -83 | i | nt
CCCCCCCC[N+](CCCCCCCC)(CCCCCCCC)CCCCCCCC | nt | ? | 32µM
CC(C)c1nc2sc3c(=O)[nH]cnc3c2c2c1CCC2 | -84 | i | nt
O=C(c1ccco1)N1CCC2(CCCN(c3ccccn3)C2)CC1 | nt | i | i
COc1ccccc1OCc1ccc(C(=O)NC(C)(C)C)o1 | i | i | i
CC(C)CN1CCCC2(CCN(S(=O)(=O)c3ccccc3)CC2)C1 | nt | i | i
COc1cccc2[nH]c3c(=O)n(CCN(C)C)cnc3c12 | -87 | i | i
CC1=NOC(=O)/C1=C/c1ccc(N(C)C)cc1 | i | i | i
Cc1cc(C)nc(/N=C(/NC(=O)Nc2ccc(Cl)c(Cl)c2)Nc2ccccc2)n1 | i | i | nt
Cc1ccc(S(=O)(=O)NCCOc2nc(N(C)C)nc(N3CCOCC3)n2)cc1 | -93 | i | i
CCc1c(C)nc2ncnn2c1N1CCC(C(=O)N2CCN(c3ccc(F)cc3)CC2)CC1 | i | i | i
COC(=O)C1(Cc2ccccc2)C2c3cc(C(=O)N4CCCC4)n(Cc4ccc(OC(F)(F)F)cc4)c3CC2CN1C(=O)c1ccccc1 (centres undefined) | nt | i | i
CN1CCN(c2ccc(S(=O)(=O)N3CCCCC3)cn2)CC1 | -83 | i | i
CCCn1c(=O)c2[nH]c(-c3ccc(S(=O)(=O)O)cc3)nc2n(CCC)c1=O | nt | i | i
C[C@@H]1NC(=O)[C@H](CCC(N)=O)NC(=O)c2cc([N+](=O)[O-])cc(I)c2NCC[C@@H](C(N)=O)NC1=O | i | i | nt

Bioassay records as filed in PubChem BioAssay.
